Records with an inconclusive call do not appear. The source made the active and inactive calls. Calls follow the shape of the dose curve; as a rule, active = well fitted inhibition curve with a large enough effect; inconclusive = small, poorly fitted or top-dose-only effect; inactive = flat fitted curve, though single readings scatter.
Tests used:
CRL-7250 = normal cell line; test: Cytotoxic Profiling of Annotated Libraries Using Quantitative High-Throughput Screening (AID 1296008); details: Five cell lines viability, CellTiter-Glo ATP luminescence, 48-72 h; hits give low values; as to max response: % is scaled to controls: 0 for no effect and ±100 for the full control effect
Outline: (§1)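 Cells exposed to compounds for 48 or 72 hr at 37 degrees Celsius. Viability read as ATP-coupled luminescence with CellTiter-Glo after 10 min at room temperature.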

HEK293 = test: as above; details: Five cell lines viability, CellTiter-Glo ATP luminescence, 48-72 h; hits give low values
Outline: as §1

HaCat [1] = test: as above; details: Five cell lines viability, CellTiter-Glo ATP luminescence, 48-72 h; hits give low values
Outline: as §1

KB-3-1 = test: as above; details: Five cell lines viability, CellTiter-Glo ATP luminescence, 48-72 h, hits give low values
Outline: as §1

NIH3T3 = test: as above; details: Five cell lines viability, CellTiter-Glo ATP luminescence, 48-72 h; hits give low values
Outline: as §1

HACAT [2] = test: qHTS assay to identify novel small-molecules to repurpose for Merkel cell carcinoma treatment (AID 1296009); details: MCC and control cell lines, CellTiter-Glo viability, 72 h; at 44.8 µM (top of the series) unless noted
Outline: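 Dose-response viability screen; 72 hr exposure at 37 degree celsius; CellTiter-Glo added, 10 min room temperature, luminescence read; RLUs scaled between no-cell and DMSO wells.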

Measured: max response
Also: nearly all actives have a fitted effect of over 60% in size.

C=CCN1C[C@H](C(=O)N(CCCN(C)C)C(=O)NCC)C[C@@H]2c3cccc4[nH]cc(c34)C[C@H]21
inactive: CRL-7250 | HEK293 1.65% | HaCat [1] -1.25% | KB-3-1 6.36% | NIH3T3

CO[C@@]1(NC(=O)C(C(=O)O)c2ccc(O)cc2)C(=O)N2C(C(=O)O)=C(CSc3nnnn3C)CO[C@@H]21 (stereo partly specified)
inactive: CRL-7250 -2.58% | HEK293 1.05% | HaCat [1] | KB-3-1 4.1% | NIH3T3 -2.47% | HACAT [2]

NC(=O)N[C@@H](CCC(=O)O)C(=O)O
inactive: CRL-7250 | HEK293 -4.43% | HaCat [1] | KB-3-1 -19.7% | NIH3T3 | HACAT [2]

NC(=O)c1ccc([N+](=O)[O-])cc1Cl
inactive: CRL-7250 3.21% | HEK293 -0.167% | HaCat [1] -15.2% | KB-3-1 1.89% | NIH3T3

CC[C@]12CCCN3CCc4c(n(c5ccccc45)[C@@](O)(C(=O)OC)C1)[C@@H]32
inactive: CRL-7250 | HEK293 0.673% | HaCat [1] | KB-3-1 3.99% | NIH3T3 | HACAT [2]

CCOC(=O)[C@H](CCc1ccccc1)N[C@@H](C)C(=O)N1Cc2cc(OC)c(OC)cc2C[C@H]1C(=O)O
inactive: CRL-7250 | HEK293 | HaCat [1] 2.61% | KB-3-1 -3.37% | NIH3T3 2.92%

C/C=C1\[C@H]2C=C(C)C[C@]1(N)c1ccc(=O)[nH]c1C2
inactive: CRL-7250 -0.0215% | HEK293 | HaCat [1] 4.06% | KB-3-1 -3.64% | NIH3T3 -4.73%

CC(=O)OCC(=O)[C@@]1(O)CC[C@H]2[C@@H]3CCC4=CC(=O)C=C[C@]4(C)[C@@]3(F)[C@@H](O)C[C@@]21C
inactive: CRL-7250 2.22% | HEK293 | HaCat [1] | KB-3-1 29.8% | NIH3T3 0.516% | HACAT [2]

O=c1[nH]c(=O)n([C@H]2C[C@H](O)[C@@H](CO)O2)cc1I
inactive: CRL-7250 | HEK293 -0.666% | HaCat [1] | KB-3-1 5.94% | NIH3T3 | HACAT [2]

Cc1ccc2c(c1)c1c3n2CCNC3CCC1 (stereo unspecified)
inactive: CRL-7250 -2.33% | HEK293 -1.48% | HaCat [1] | KB-3-1 -0.231% | NIH3T3 -0.828% | HACAT [2]

CC(=O)N1C[C@H](O)C[C@H]1C(=O)O
inactive: CRL-7250 | HEK293 1.84% | HaCat [1] 4.9% | KB-3-1 8.51% | NIH3T3

CCOC(=O)OC(C)OC(=O)[C@@H]1N2C(=O)[C@@H](NC(=O)[C@H](N)c3ccccc3)[C@H]2SC1(C)C (stereo partly specified)
inactive: CRL-7250 -4.78% | HEK293 -9.36% | HaCat [1] | KB-3-1 -3.71% | NIH3T3 | HACAT [2]

C/C=C/C(=O)N(CC)c1ccccc1C
inactive: CRL-7250 -6.75% | HEK293 0.227% | HaCat [1] 0.376% | KB-3-1 21.1% | NIH3T3 1.85%

CC1(c2ccccc2)OC(C(=O)O)=CC1=O (stereo unspecified)
inactive: CRL-7250 -0.824% | HEK293 1.9% | HaCat [1] | KB-3-1 17.3% | NIH3T3 -3.39% | HACAT [2]

O=C(O)/C=C/c1ccc(Cn2ccnc2)cc1
inactive: CRL-7250 -1.04% | HEK293 -1.65% | HaCat [1] 4.76% | KB-3-1 2.2% | NIH3T3

CC(=O)N[C@@H](CC(C)C)C(=O)O
inactive: CRL-7250 -9.67% | HEK293 -5.66% | HaCat [1] | KB-3-1 -12.6% | NIH3T3 -1.86% | HACAT [2]

CC(C)(C)NCC(O)COc1cccc2c1CCC(=O)N2 (stereo unspecified)
inactive: CRL-7250 4.08% | HEK293 -0.291% | HaCat [1] | KB-3-1 7.08% | NIH3T3 3.67% | HACAT [2]

C[C@]1(Cn2ccnn2)[C@H](C(=O)O)N2C(=O)C[C@H]2S1(=O)=O
inactive: CRL-7250 -1.81% | HEK293 | HaCat [1] -19.5% | KB-3-1 13.6% | NIH3T3 -0.883%

CCN[C@H]1CN(CCCOC)S(=O)(=O)c2sc(S(N)(=O)=O)cc21
inactive: CRL-7250 2.64% | HEK293 -2.35% | HaCat [1] | KB-3-1 14.5% | NIH3T3 | HACAT [2]

CN1CC(=O)NC1=N
inactive: CRL-7250 -20.6% | HEK293 | HaCat [1] -1.43% | KB-3-1 3.48% | NIH3T3 -1.3%

CCCNC(C)C(=O)Nc1c(C)csc1C(=O)OC (stereo unspecified)
inactive: CRL-7250 | HEK293 -4.55% | HaCat [1] | KB-3-1 -16.9% | NIH3T3 | HACAT [2]

CN1C(=O)CC(c2ccccc2)C1=O (stereo unspecified)
inactive: CRL-7250 1.89% | HEK293 -5.41% | HaCat [1] | KB-3-1 0.936% | NIH3T3 | HACAT [2]

COc1ccc(-c2cc(=O)c3c(O)cc(O[C@@H]4O[C@H](CO[C@@H]5O[C@@H](C)[C@H](O)[C@@H](O)[C@H]5O)[C@@H](O)[C@H](O)[C@H]4O)cc3o2)cc1O
inactive: CRL-7250 -26.4% | HEK293 | HaCat [1] -10.9% | KB-3-1 -15.8% | NIH3T3 -0.449%

NC(=O)NC1NC(=O)NC1=O (stereo unspecified)
inactive: CRL-7250 | HEK293 -3.84% | HaCat [1] | KB-3-1 -5.62% | NIH3T3 | HACAT [2]

CC(C)=CCC[C@@](C)(O)[C@H]1CC=C(C)CC1
inactive: CRL-7250 1.58% | HEK293 | HaCat [1] | KB-3-1 4.77% | NIH3T3 -5.4% | HACAT [2]

O=C(O)[C@@H]1[C@H]2C[C@H]3c4[nH]c5ccccc5c4CCN3C[C@@H]2CC[C@@H]1O
inactive: CRL-7250 -7.72% | HEK293 -7.97% | HaCat [1] 4.24% | KB-3-1 7.03% | NIH3T3

CCOc1ccccc1O[C@H](c1ccccc1)[C@H]1CNCCO1
inactive: CRL-7250 | HEK293 2.57% | HaCat [1] | KB-3-1 2.06% | NIH3T3 1.71% | HACAT [2]

CC(=O)[C@@]1(O)CC[C@H]2[C@@H]3C[C@H](C)C4=CC(=O)C=C[C@]4(C)[C@@]3(F)[C@@H](O)C[C@@]21C
inactive: CRL-7250 -3.29% | HEK293 | HaCat [1] 4.35% | KB-3-1 9.43% | NIH3T3 4.42%

CN[C@@H]1[C@@H](O)[C@@H](O[C@@H]2[C@H](O)[C@H](O[C@H]3OC(CN)=CC[C@H]3N)[C@@H](N)C[C@H]2N)OCC1(C)O (stereo partly specified)
inactive: CRL-7250 2.42% | HEK293 4.89% | HaCat [1] 1.23% | KB-3-1 25.6% | NIH3T3 2.74%
